Records with an inconclusive call do not appear. Where a call stands in place of a potency, no number is given. Activity calls are given as the source filed them. Calls follow the shape of the dose curve; as a rule, active = well fitted inhibition curve with a large enough effect; inconclusive = small, poorly fitted or top-dose-only effect; inactive = flat fitted curve, though single readings scatter.
Potency is read from the fitted curve at half-maximal effect.

Sequence of Voltage-gated inwardly rectifying potassium channel KCNH2 (Homo sapiens) (Q12809 whole entry, looked up): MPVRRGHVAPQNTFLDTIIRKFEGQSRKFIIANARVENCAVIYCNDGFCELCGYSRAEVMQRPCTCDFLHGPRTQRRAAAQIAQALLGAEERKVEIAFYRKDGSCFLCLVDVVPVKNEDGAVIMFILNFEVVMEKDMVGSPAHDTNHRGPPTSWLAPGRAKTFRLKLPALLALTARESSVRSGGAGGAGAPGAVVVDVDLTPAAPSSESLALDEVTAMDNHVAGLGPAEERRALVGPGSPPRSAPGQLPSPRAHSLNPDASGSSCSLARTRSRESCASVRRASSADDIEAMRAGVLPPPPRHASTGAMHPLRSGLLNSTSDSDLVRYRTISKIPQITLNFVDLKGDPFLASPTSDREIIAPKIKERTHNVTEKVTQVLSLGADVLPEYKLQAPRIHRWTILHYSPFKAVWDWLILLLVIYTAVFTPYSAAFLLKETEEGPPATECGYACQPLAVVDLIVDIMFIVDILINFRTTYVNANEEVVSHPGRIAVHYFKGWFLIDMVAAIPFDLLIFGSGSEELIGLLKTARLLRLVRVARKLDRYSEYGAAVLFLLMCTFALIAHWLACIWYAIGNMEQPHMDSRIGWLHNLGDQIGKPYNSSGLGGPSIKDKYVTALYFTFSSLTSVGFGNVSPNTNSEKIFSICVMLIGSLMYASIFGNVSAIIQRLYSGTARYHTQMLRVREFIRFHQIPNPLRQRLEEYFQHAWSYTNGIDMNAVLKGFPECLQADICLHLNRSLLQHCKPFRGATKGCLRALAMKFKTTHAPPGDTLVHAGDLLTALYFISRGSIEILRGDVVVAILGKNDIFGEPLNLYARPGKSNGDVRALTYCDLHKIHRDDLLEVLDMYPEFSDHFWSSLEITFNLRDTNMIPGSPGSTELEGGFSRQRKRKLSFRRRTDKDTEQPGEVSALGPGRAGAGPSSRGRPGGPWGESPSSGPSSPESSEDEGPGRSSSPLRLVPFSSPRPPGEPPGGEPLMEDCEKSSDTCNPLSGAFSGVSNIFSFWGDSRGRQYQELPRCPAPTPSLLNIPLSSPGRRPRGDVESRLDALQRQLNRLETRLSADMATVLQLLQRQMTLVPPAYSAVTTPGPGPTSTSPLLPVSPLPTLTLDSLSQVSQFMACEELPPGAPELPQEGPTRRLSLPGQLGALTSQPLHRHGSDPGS

This test concerns the target Voltage-gated inwardly rectifying potassium channel KCNH2 (Homo sapiens) (UniProt Q12809). Put plainly: qHTS Assay for Small Molecule Inhibitors of the Human hERG Channel Activity (AID 588834).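 Also: lower thallium flux fluorescence means stronger hERG block; nearly all actives have a fitted effect of over 50% in size.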 The settings on record: U2OS BacMam hERG, FluxOR thallium flux fluorescence; series mostly up to 46.1 µM. The method in brief: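 Thallium serves as surrogate for K+ influx through BacMam-delivered hERG in U2OS cells. Compounds are added for about 10 minutes after dye loading; stimulation buffer then starts flux, monitored kinetically on FDSS.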
In general terms: qHTS replaces the single test concentration by a dilution series.
In the case of `NC(N)=NC(=O)c1nc(Cl)c(N2CCCCCC2)nc1N`, the Potency is 8.91 µM (active).
The value for `O=S(=O)(c1cccc2c(I)cccc12)N1CCCNCC1` was 11.2 µM (active); that for `O=C(Nc1cccc(C(=O)Nc2ccc(S(=O)(=O)O)c3cc(S(=O)(=O)O)cc(S(=O)(=O)O)c23)c1)Nc1cccc(C(=O)Nc2ccc(S(=O)(=O)O)c3cc(S(=O)(=O)O)cc(S(=O)(=O)O)c23)c1` was “inactive”.
As for `CC1(C)[C@@H](O[C@H]2O[C@H](C(=O)O)[C@@H](O)[C@H](O)[C@H]2O[C@@H]2O[C@H](C(=O)O)[C@@H](O)[C@H](O)[C@H]2O)CC[C@]2(C)[C@H]3C(=O)C=C4[C@@H]5C[C@@](C)(C(=O)O)CC[C@]5(C)CC[C@@]4(C)[C@]3(C)CC[C@@H]12`, the Potency result is “inactive”.
Consider `C[N+](C)(CCCCCC[N+](C)(C)CCCN1C(=O)c2cccc3cccc(c23)C1=O)CCCN1C(=O)c2cccc3cccc(c23)C1=O`, for which the Potency result was “inactive”.
For `CN1CCN(c2cc3c(nn2)Oc2ccccc2N3C)CC1`, the Potency entry is “inactive”.
Under `COc1ccc(-c2cc(=S)ss2)cc1` stands “inactive”.
With `Cc1ccc(O)c(N=Nc2ccccc2)n1`, the Potency result is “inactive”.
For `COc1ccccc1CNCCCCCCNCCCCCCCCNCCCCCCNCc1ccccc1OC`, the Potency entry was “inactive”.
As to `CC(C(=O)O)c1ccc(C(=O)c2ccccc2)s1` (stereo not drawn), the Potency entry was “inactive”.
The value for `C=C(Nc1ccc(OCC)cc1)Nc1ccc(OCC)cc1` was 14.1 µM (active); that for `CCN1/C(=C/C(C)=O)Sc2ccc(OC)cc21` was “inactive”; that for `C[S+](CC[C@H](N)C(=O)O)C[C@H]1O[C@@H](n2cnc3c(N)ncnc32)[C@H](O)[C@@H]1O` (stereo partly drawn) was “inactive”.

These data come from PubChem BioAssay (NCATS).
